# Measured values as given in PubChem BioAssay (NCI).
# Compounds without any hit were thinned out: in the full panel of roughly 83,000, 20% have a hit.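 Testing used 96-well plates and a 48-hour single-concentration exposure. Example: -40 means 40% of the starting cells died.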 Calls of active or inactive are those of the source. How the source made its calls: active means growth percent below 10; inactive means the rest.
# Tested on: HL-60(TB) leukemia
# Assay: NCI-60 one-dose screen, 48 h (100 = growth as untreated, 0 = no growth, -100 = all killed)
# Conditions: 10 µM unless noted
row,Compound,growth
1,CCN1CCN(c2nc(NNC(=O)c3cccc(OC)c3)nc(N3CCN(C(c4ccccc4)c4ccccc4)CC3)n2)CC1,28.4% (inactive)
2,C=C1CCC2C3(C)COC(c4ccc(SC)cc4)OC3CCC2(C)C1C/C=C1/C(=O)OCC1O (centres undefined),-12.1% (active)
3,O=C1c2cc3c(cc2-c2c1c1cc(F)c(F)cc1c(=O)n2C[C@H](O)CO)OCO3,-16.4% (active)
4,CCC1S/C(=N\N=C(/C)c2cc3ccccc3o2)N(c2ccccc2)C1=O (centres undefined),-93.7% (active)
5,O=C(Cc1ccc(/C=C/C(=O)c2ncc[nH]2)cc1)Nc1ccc(F)cc1,-17.3% (active)
6,CCC1CCCCN1C(=S)N/N=C(\C)c1ccccn1 (centres undefined),8.04% (active)
7,COc1cc(C)ccc1C(=O)c1ccc(C)cc1OC,8.59% (active)
8,COc1ccc(CCNc2nc3c(c(=O)n(Cc4ccc(Br)cc4)c(=O)n3C)n2C)cc1OC,28.6% (inactive)
9,O=C(/C=C/c1ccc(C(F)(F)F)cc1)c1ccc(Nc2nc(NCCO)nc(NCCO)n2)cc1,88.5% (inactive)
10,COc1ccc(-c2nc(-c3ccccc3)c(-c3ccccc3)[nH]2)cc1OC1CCCCC1,97.6% (inactive)
11,O=C1NC(=Nc2ccc(O)cc2)S/C1=C\c1cccc(Cl)c1,22.9% (inactive)
12,COc1ccc(-c2nc3cc(C(=O)NC4CCCCC4)ccc3n2C2CCCCC2)cc1,79.1% (inactive)
13,NC(=S)N/N=C/c1ccc(OC(=O)COc2cc(Cl)c(Cl)cc2Cl)cn1,47.1% (inactive)
14,C=C1C(=O)O[C@H]2[C@H]1CC/C(CNC(=O)c1cc3cc(OC)ccc3[nH]1)=C\CC[C@@]1(C)O[C@@H]21,-21.3% (active)
